Measured values: PubChem BioAssay AID602179 (National Center for Advancing Translational Sciences (NCATS), 2012)
Out of some 390,000 compounds screened, about 360 (0.092%) were called active. This is one part of a sample in which actives are shown more often than they occur. The call rests on the fitted dose curve; in most records, active means well fitted inhibition curve with a large enough effect; inconclusive means small, poorly fitted or top-dose-only effect; inactive means no such curve, though single readings can be large or run the other way.

Each molecule was assayed against Isocitrate dehydrogenase [NADP] cytoplasmic (Homo sapiens) (UniProt O75874) (assay: qHTS for Inhibitors of mutant isocitrate dehydrogenase 1 (IDH1): qHTS). Conditions: IDH1-R132H enzyme, NADPH consumption, diaphorase/resazurin fluorescence; series mostly up to 76.6 µM; activity change, negative = inhibition: at the top concentration.
Description: Unbiased genomic sequencing for 22 glioma genomes found recurrent mutation of isocitrate dehydrogenase 1 (IDH1) on chromosome 2q33-a gene encoding the cytosolic isoform of IIDH1associated with the tricarboxylic acid cycle (TCA) that catalyzes the oxidative decarboxylation of isocitrate, yielding alpha-ketoglutarate and CO2 via NADP+ to NADPH conversion. Subsequent studies confirmed the recurrent IDH mutations in up to 70% of secondary gliomas and in 10% of AML cases. […] This in effect defines IDH1 as an oncogene, and provides an extraordinary opportunity to discover chemical probes against mutant IDH1 that may translate into much needed new therapies for glioma and AML patients. […] NIH Chemical Genomics Center [NCGC] NIH Molecular Libraries Probe Centers Network [MLPCN] MLPCN Grant: DA032129 Assay Submitter (PI): Lenny Dang, Agios Pharmaceuticals
IDH1-R132H (0.5 ug/mL) was dispensed into black, solid-bottom 1536-well plates at 3 uL/well in 20 mM Tris-HCl (pH 7.5), 150 mM NaCl, 10 mM MgCl2, 4 mM beta-ME, and 0.05% protease-free BSA. Then, 23 nL of compounds or DMSO were delivered to each well using a pin tool. A pre-read was run on the Viewlux to identify fluorescent compounds (540 nm excitation filter, 598 nm emission filter, bodipy mirror and 2 second exposure). After 30 minutes of incubation with compound, 3 uL of substrate mix were dispensed (0.016 mM NADPH, 2 mM alpha-KG, 20 mM Tris-HCl (pH 7.5), 150 mM NaCl, 10 mM MgCl2, and 0.05% protease-free BSA). Plates were spun for 1 min at 1000xg and incubated at room temperature for 80 min. Then 1.5 uL of each detection reagent component for the coupling system were added (0.12 mg/mL diaphorase and 0.072 mM resazurin, each in 20 mM Tris-HCl (pH 7.5), 150 mM NaCl, 10 mM MgCl2, and 0.05% protease-free BSA ) The protein, substrate and two detection components were maintained at 4 °C throughout the screen. Additionally, the substrate and resazurin reagents were protected from light. The plates were measured on an Envision plate reader for fluorescence signal using a 540 nm excitation filter and 590 nm emission filter with 10 flashes. 1x and 0x (no-enzyme) IDH1-R132H enzyme control were used to normalize %Activity of identified inhibitors; 0x enzyme values corresponded to 100% Activity (full inhibition), while 1x IDH1-R132H enzyme values were used to normalize 0%Activity (no inhibition). Concentration-response curves were fitted to the signals arising from the resulting fluorescence. The concentration-effect curves were then classified based on curve quality (r2), response magnitude and degree of measured activity, and compounds were subsequently categorized based on their curve class. […] Keywords: isocitrate dehydrogenase, IDH1, IDH1-R132H, MLSMR, MLPCN, NIH Roadmap, qHTS, NCGC
Further: nearly all actives have a fitted effect of over 65% in size.
Potency means the concentration at half of the fitted maximal effect.

Chain of Isocitrate dehydrogenase [NADP] cytoplasmic (Homo sapiens) (O75874 whole entry R132H, stated change not applied, canonical isoform): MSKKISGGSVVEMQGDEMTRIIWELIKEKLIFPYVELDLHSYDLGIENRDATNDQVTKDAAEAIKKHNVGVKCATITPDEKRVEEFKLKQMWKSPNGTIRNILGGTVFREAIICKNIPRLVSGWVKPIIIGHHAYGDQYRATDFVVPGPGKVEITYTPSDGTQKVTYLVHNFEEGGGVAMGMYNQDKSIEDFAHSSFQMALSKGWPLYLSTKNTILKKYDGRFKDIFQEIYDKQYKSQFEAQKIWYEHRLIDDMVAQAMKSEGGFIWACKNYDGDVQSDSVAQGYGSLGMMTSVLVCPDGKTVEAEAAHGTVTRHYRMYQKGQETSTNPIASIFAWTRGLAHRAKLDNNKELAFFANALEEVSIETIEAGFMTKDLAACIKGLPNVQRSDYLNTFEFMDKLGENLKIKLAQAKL

Activity change, negative = inhibition, inactive:
COC(=O)c1cc(S(=O)(=O)N2CCN(c3cc(Cl)ccc3C)CC2)c[nH]1 -12.5%, COc1cccc(CNC(=O)C(NS(=O)(=O)c2ccc3nc(C)sc3c2)C(C)C)c1 (configuration not stated) 2.39%, CCOc1ccc(NC(=O)c2c(NCc3cccc(OC)c3OC)sc3c2CCC3)cc1 -16.2%, O=C(Cn1c(=O)nc(-c2ccccc2)c2cc(Cl)ccc21)NCc1ccc(Cl)cc1 -8.72%, COC(=O)c1sc2ncccc2c1-n1c(C)ccc1C -12.6%, CCOc1cccc(CNC(=O)c2ccc(N3CCCC3)c(NC(=O)Nc3ccccc3CC)c2)c1 -22.9%, NC(=O)CSc1nc2c(oc3ccccc32)c(=O)n1Cc1ccccc1 14.4%, CCOC(=O)c1c(C)[nH]c(C)c1S(=O)(=O)N1CCCC(C(=O)NCc2ccccc2Cl)C1 (configuration not stated) -13.9%, Cc1ccc(-c2ccc(CCC(=O)O)n2-c2ccc(C(N)=O)cc2)cc1 -7.5%, COc1cc(NC(=O)CSc2nc3nc(C)c(Cc4ccc(C)cc4)c(C)n3n2)cc(OC)c1OC -14.1%, Cc1ccc(NC(=O)CSc2nnc3[nH]c(=O)cc(C)n23)cc1Cl -5.19%, O=C1N(Cc2ccccc2)c2ccc(Cl)cc2C1(O)c1c[nH]c2ccccc12 (configuration not stated) 7.28%, COc1cccc(-c2nc(CS(=O)(=O)CC(=O)N3CCN(c4cc(C)ccc4C)CC3)c(C)o2)c1 -8.51%, CN(Cc1ccccc1)S(=O)(=O)c1ccc(F)c(C(=O)Nc2cccc(Cl)c2Cl)c1 0%, Cc1ccc(C(=O)NCCSc2c(C)[nH]c3ccccc23)cc1C 15%, CN(C)c1ccc(C(CNS(=O)(=O)c2cc(F)ccc2F)N2CCOCC2)cc1 (configuration not stated) 0%, O=C(CCc1ccccc1)NCc1ccc2c(c1)CCN2C(=O)c1ccccc1 -11.1%, O=C(CSc1nc(=O)[nH]c2c1CCCC2)Nc1cc(C(F)(F)F)ccc1Cl 1.58%, O=C(C1COc2ccccc2O1)N(Cc1cccnc1)c1nc2c(F)cc(F)cc2s1 (configuration not stated) 0%, COc1ccccc1NC(=O)CSc1oc(-c2ccco2)nc1S(=O)(=O)c1ccc(Br)cc1 5.21%, CCOc1ccc(CNC(=O)c2ccc3c(c2)nnn3C2CCCC2)cc1 -1.82%, CN(C)c1cccc(C(=O)Nc2nc3ccc(S(=O)(=O)NC(C)(C)C)cc3s2)c1 -9.07%, CC(C)c1ccc(Cn2c(COc3ccccc3)nc3ccccc32)cc1 -0.67%, COc1ccc(OC)c(NC(=O)CSC2=Nc3ccccc3C3=NC(CC(=O)NCCc4ccccc4)C(=O)N23)c1 (configuration not stated) -6.25%, CCN(CC)C(=O)CSc1nc2ccsc2c(=O)n1Cc1ccccc1Cl 8.23%, COc1ccc(CN2C(=O)CC(Cc3ccc(C)cc3)C2=O)cc1OC (configuration not stated) 0.852%, Cc1ccc(CCNC(=O)c2ccc3c(c2)N(Cc2cc(C)ccc2C)C(=O)c2ccccc2S3=O)cc1 (configuration not stated) -5.3%, CCCN(CCC)C(=O)Cn1c(=O)n(-c2ccc(Cl)cc2)c(=O)c2c3c(sc21)CCCCC3 3.66%, O=C(CCc1cn(Cc2ccc(F)cc2)c2ccccc12)NC1CCCCC1 -2.83%, CSc1ncc(C(=O)NCc2ccccc2Cl)c(C(F)(F)F)n1 -6.99%, CCOc1cccc(NC(=O)c2ccc(F)c(S(=O)(=O)N(CC)c3cccc(C)c3)c2)c1 -1.16%, O=c1[nH]cnc2c1c(-c1ccccc1)cn2-c1ccc(F)cc1 -0.586%, O=C(CN1c2ccccc2S(=O)(=O)c2ccccc21)Nc1cccc(C(F)(F)F)c1 -11.9%, CCCN1C(=O)C(Cc2nc3ccccc3c(=O)n2-c2ccccc2)c2cc(C)ccc21 (configuration not stated) -1.15%, Cn1ccc2cc(S(=O)(=O)N3CCCC(C(=O)NCc4ccccc4F)C3)ccc21 (configuration not stated) -13.5%, Cc1cccc(OCCCC(=O)Nc2sc3c(c2C(N)=O)CCC(C)C3)c1 (configuration not stated) 15.6%, Cc1ccc2c(c1)N(C(=O)Nc1ccc(Br)cc1F)CCO2 26.6%, O=C(CCc1nc(CN2CCN(S(=O)(=O)c3ccc(F)cc3)CC2)no1)N1CCCCC1 1.03%, COc1cccc(CC(=O)OCC(=O)NCc2ccc3c(c2)OCO3)c1 -1.17%, COc1ccc(NC(=O)CSc2nccn2Cc2ccc3c(c2)OCO3)cc1 -2.7%, CN(C(=O)CSc1nc2ccccc2n1Cc1ccccc1C#N)c1ccccc1 -6.83%, COc1cc(-c2c(-c3ccc4c(c3)OCO4)noc2C)ccc1F 11%, COc1ccc(N2C(=O)CSC23C(=O)N(Cc2cccc(F)c2)c2ccccc23)cc1Cl (configuration not stated) -7.21%, COCCNC(=O)c1ccc2c(c1)N(Cc1cccc(Cl)c1)C(=O)c1ccccc1S2(=O)=O -14.2%, CCCn1c(NCc2ccccc2F)nc2ccccc21 17.3%, O=C(COc1ccc(Cl)cc1)Nc1ccccc1OCc1cc(=O)n2ccccc2n1 -3.61%, Oc1ccc(-c2nc3ccc(Cl)cn3c2Nc2ccc3c(c2)OCO3)cc1 -2.86%, Cc1ccc(S(=O)(=O)N(Cc2nc(-c3ccc(Cl)cc3)no2)C2CCCCC2)cc1 0.339%, Cc1nc2ccn(Cc3cccs3)c(=O)c2cc1C(=O)NCc1ccc(Cl)cc1 -1.97%, N#Cc1nc(/C=C/c2ccc(F)cc2)oc1NCc1ccc(F)cc1 -16.7%, COc1ccc(S(=O)(=O)c2c(Nc3ccc(C)cc3)sc(C(=O)c3ccc(C)cc3)c2N)cc1 -3.17%, CC(C)NC(=O)c1nn(-c2ccccc2F)nc1CO -6.1%, Cc1ccc2nc(/C(C#N)=C/c3ccc(-c4ccc(C(=O)OC(C)C)cc4)o3)[nH]c2c1 -13%, Cc1ccc(Nc2nc3ccccc3nc2-n2nc(C)cc2C)c(Cl)c1 0%, COc1ccc(CNC(=O)CCc2c(C)nn(-c3ccc(N4CCCC4)nn3)c2C)cc1 -5.82%

Potency, active:
COc1cc2c(-c3ccc4c(c3)OCO4)c(-c3ccsc3)oc(=O)c2cc1OC 10 µM, O=C(NC(Nc1nc2ccc([N+](=O)[O-])cc2s1)(C(F)(F)F)C(F)(F)F)c1ccccc1 9.27 µM
